In the supplement of paper PMC8728848:
The entries come from a sample that favours the strongest signals as a whole.

Key:
Experiment in all cases: glycan array binding signal (z-score within array); higher = stronger binding
Conditions in all cases: glycan notation: IUPAC condensed, linker removed
[1] = molecular target: Fuc(a1-2)Gal(b1-4)[Fuc(a1-3)]GalNAc(b1-3)Gal(b1-4)[Fuc(a1-3)]GlcNAc
Procedure, shortened: (§1)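 The binding signal is a Z-score computed within each array and averaged over linkers. Arrays of the same protein sequence at different concentrations or buffers were also averaged together. Data originate from 3228 arrays in the Consortium for Functional Glycomics database, kept only where the protein sequence was available.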

[2] = molecular target: Fuc(a1-2)Gal(b1-4)[Fuc(a1-3)]GlcNAc
Procedure, shortened: as §1

[3] = molecular target: Gal(a1-3)Gal(b1-3)Glc
Procedure, shortened: as §1

[4] = molecular target: Gal(b1-3)[Neu5Ac(a2-6)]GalNAc
Procedure, shortened: as §1

[5] = molecular target: Gal(b1-4)GlcNAc(b1-3)Gal(b1-4)Glc
Procedure, shortened: as §1

[6] = molecular target: Gal4S(b1-4)GlcNAc
Procedure, shortened: as §1

[7] = molecular target: Glc(a1-4)Glc
Procedure, shortened: as §1

[8] = molecular target: GlcNAc(b1-3)Gal(b1-4)GlcNAc(b1-3)Gal(b1-4)GlcNAc
Procedure, shortened: as §1

[9] = molecular target: GlcNAc(b1-3)[GlcNAc(b1-6)]GlcNAc
Procedure, shortened: as §1

[10] = molecular target: Man(a1-2)Man(a1-2)Man(a1-6)[Man(a1-3)]Man
Procedure, shortened: as §1

[11] = molecular target: Man(a1-2)Man(a1-3)Man
Procedure, shortened: as §1

[12] = molecular target: Neu5Ac(a2-3)Gal(b1-3)[Fuc(a1-4)]GlcNAc(b1-3)Gal(b1-4)[Fuc(a1-3)]GlcNAc
Procedure, shortened: as §1

[13] = molecular target: Neu5Ac(a2-3)Gal(b1-4)GlcNAc6S
Procedure, shortened: as §1

[14] = molecular target: Neu5Ac(a2-3)Gal(b1-4)[Fuc(a1-3)]GlcNAc(b1-3)Gal(b1-4)[Fuc(a1-3)]GlcNAc(b1-3)Gal(b1-4)[Fuc(a1-3)]GlcNAc
Procedure, shortened: as §1

[15] = molecular target: Neu5Ac(a2-6)GalNAc
Procedure, shortened: as §1

[16] = molecular target: Neu5Ac9Ac(a2-6)Gal(b1-4)GlcNAc
Procedure, shortened: as §1

[17] = molecular target: GlcNAc(b1-2)Man(a1-3)[GlcNAc(b1-4)][GlcNAc(b1-2)Man(a1-6)]Man(b1-4)GlcNAc(b1-4)[Fuc(a1-6)]GlcNAc
Procedure, shortened: as §1

[18] = molecular target: GlcNAc(b1-2)[GlcNAc(b1-4)]Man(a1-3)[GlcNAc(b1-4)][GlcNAc(b1-2)Man(a1-6)]Man(b1-4)GlcNAc(b1-4)GlcNAc
Procedure, shortened: as §1

[19] = molecular target: GlcNAc(b1-2)[GlcNAc(b1-6)]Man(a1-6)[GlcNAc(b1-2)Man(a1-3)]Man(b1-4)GlcNAc(b1-4)[Fuc(a1-6)]GlcNAc
Procedure, shortened: as §1

[20] = molecular target: GlcNAc(b1-3)Gal(b1-4)GlcNAc(b1-2)[GlcNAc(b1-3)Gal(b1-4)GlcNAc(b1-6)]Man(a1-6)[GlcNAc(b1-3)Gal(b1-4)GlcNAc(b1-2)Man(a1-3)]Man(b1-4)GlcNAc(b1-4)GlcNAc
Procedure, shortened: as §1

[21] = molecular target: GlcNAc(b1-3)Gal(b1-4)GlcNAc(b1-3)Gal(b1-4)GlcNAc(b1-2)Man(a1-3)[GlcNAc(b1-3)Gal(b1-4)GlcNAc(b1-3)Gal(b1-4)GlcNAc(b1-2)Man(a1-6)]Man(b1-4)GlcNAc(b1-4)GlcNAc
Procedure, shortened: as §1

[22] = molecular target: GlcNAc(b1-3)Gal(b1-4)GlcNAc(b1-3)[GlcNAc(b1-3)Gal(b1-4)GlcNAc(b1-3)]GalNAc
Procedure, shortened: as §1

[23] = molecular target: Kdn(a2-6)Gal(b1-4)GlcNAc
Procedure, shortened: as §1

[24] = molecular target: Neu5Ac(a2-3)Gal(b1-3)GlcNAc(b1-6)GalNAc
Procedure, shortened: as §1

[25] = molecular target: Neu5Ac(a2-3)Gal(b1-3)GlcNAc6S
Procedure, shortened: as §1

[26] = molecular target: Neu5Ac(a2-3)Gal(b1-3)[Neu5Ac(a2-6)]GlcNAc(b1-3)[Fuc(a1-3)[Gal(b1-4)]GlcNAc(b1-6)]Gal(b1-4)Glc
Procedure, shortened: as §1

[27] = molecular target: Neu5Ac(a2-3)Gal(b1-4)Glc
Procedure, shortened: as §1

[28] = molecular target: Neu5Ac(a2-3)Gal(b1-4)GlcNAc(b1-3)Gal(b1-3)GlcNAc
Procedure, shortened: as §1

[29] = molecular target: Neu5Ac(a2-3)Gal(b1-4)GlcNAc(b1-6)[Gal(b1-3)]GalNAc
Procedure, shortened: as §1

[30] = molecular target: Neu5Ac(a2-3)GalNAc
Procedure, shortened: as §1

[31] = molecular target: Neu5Ac(a2-6)Gal(b1-4)GlcNAc(b1-2)Man(a1-3)Man(b1-4)GlcNAc(b1-4)GlcNAc
Procedure, shortened: as §1

[32] = molecular target: Neu5Ac(a2-8)Neu5Ac(a2-3)Gal(b1-3)GalNAc(b1-4)[Neu5Ac(a2-8)Neu5Ac(a2-3)]Gal(b1-4)Glc
Procedure, shortened: as §1

[33] = molecular target: Neu5Ac(a2-8)Neu5Ac(a2-8)Neu5Ac
Procedure, shortened: as §1

[34] = molecular target: Neu5Gc(a2-3)Gal(b1-4)GlcNAc
Procedure, shortened: as §1

B1: 7WC (Trifolium repens) (protein)
chain: MGTITSYAVVFDAGSTGSRVHVYHFDQNLDLLHIGKDVEFYNKIQPGLSAYADNPEQAAKSLIPLLEQAENVVPEDFHSKTPIRLGATAGLRLLDGDASERILQAVRDMLNNKSTFNVQPDAVSIIDGTQEGSYLWVTINYVLGNLGKRFTNTVGVIDLGGGSVQMAYAVSKKTARNAPKVTDGEDPYIKKIVLKGKPYDLYVHSYLHFGREASRAEILKVTHGSASPCILAGFDGIYTYSGEEFKASAPTSGANFDKCKKIIQKALKLDYPCPYQNCTFGGIWNGGGGSGQKKLFAASSFFYLPQDVGMVDPNKSNLKLRPVDLENKAKIVCTLNVEDVKSAYPLLEKFNIVPYACMDLIYQYELLVDGFGLDPLQEITAGEKIEYQEALVDAAWALGNAVEAVLLLPKFERLMYFVVEHHHHHH
glycan array binding signal (z-score) [1]: -0.347
glycan array binding signal (z-score) [2]: -0.391
glycan array binding signal (z-score) [3]: -0.298
glycan array binding signal (z-score) [4]: -0.464
glycan array binding signal (z-score) [5]: -0.215
glycan array binding signal (z-score) [6]: -0.335
glycan array binding signal (z-score) [7]: 2.65
glycan array binding signal (z-score) [8]: -0.327
glycan array binding signal (z-score) [9]: 0.685
glycan array binding signal (z-score) [10]: 9.79
glycan array binding signal (z-score) [11]: -0.261
glycan array binding signal (z-score) [12]: 4.17
glycan array binding signal (z-score) [13]: -0.474
glycan array binding signal (z-score) [14]: 2.57
glycan array binding signal (z-score) [15]: -0.153
glycan array binding signal (z-score) [16]: -0.491

B2: Sebin1 (Coprinopsis cinerea), A8PEE3 (protein)
chain: MTSPFYAHIHNVQDDNTWRFTLIFANRATADEWWRAISEAPANTSIAKSITRVTPQYYTHDVNIWNIWNFFADGNIKSISERFRGRLFIVLENDRGGRGITVIPPVPIVDHVSGNWFYIRSKTAPHLFWYYDERRSSIYASKEKRTRFKISIRNPSSQTPKNAIMINTDDVTIHIKENLYVGVDNNLGHIIPTRAYRTFKFGELESGAIAGFDVVENIEERCSSTFDGASLSISGPDSSSPGEPWELV
glycan array binding signal (z-score) [17]: -0.296
glycan array binding signal (z-score) [18]: 2.33
glycan array binding signal (z-score) [19]: -0.058
glycan array binding signal (z-score) [20]: -0.792
glycan array binding signal (z-score) [21]: 0.145
glycan array binding signal (z-score) [22]: -0.696
glycan array binding signal (z-score) [23]: -0.282
glycan array binding signal (z-score) [24]: -0.335
glycan array binding signal (z-score) [25]: -0.146
glycan array binding signal (z-score) [26]: -0.727
glycan array binding signal (z-score) [27]: 3.86
glycan array binding signal (z-score) [28]: -0.415
glycan array binding signal (z-score) [29]: 2.49
glycan array binding signal (z-score) [30]: -0.458
glycan array binding signal (z-score) [31]: -0.4
glycan array binding signal (z-score) [32]: -0.152
glycan array binding signal (z-score) [33]: -0.546
glycan array binding signal (z-score) [34]: -0.074
